# Reference: PubChem BioAssay
# For part of these data: Potency and affinity values are given separately. Activity calls are given as the source filed them.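 How the source made its calls, unless noted: active means fitted half-maximal concentration within the tested dose range, moderate curve steepness, a statistically real signal drop, and little compound fluorescence or tag-binding interference; inactive means the rest.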
# What was measured:
# [1] = biological target: Cell division control protein 42 homolog (Homo sapiens) (UniProt P60953); assay: inhibition of fluorescent GTP binding to constitutively active Cdc42 – biochemical, multiplex bead flow cytometry, Bodipy-FL-GTP, dose response (AID 1333)
# Chain of Cell division control protein 42 homolog (Homo sapiens) (P60953 whole entry, looked up): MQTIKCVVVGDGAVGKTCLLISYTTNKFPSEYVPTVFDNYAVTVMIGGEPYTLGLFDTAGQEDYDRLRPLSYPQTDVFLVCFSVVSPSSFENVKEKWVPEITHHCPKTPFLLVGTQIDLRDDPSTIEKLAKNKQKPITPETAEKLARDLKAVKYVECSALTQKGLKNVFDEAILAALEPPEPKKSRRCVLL
# [2] = biological target: Cell division control protein 42 homolog (Homo sapiens) (UniProt P60953); assay: inhibition of fluorescent GTP binding to wildtype Cdc42 – biochemical, multiplex bead flow cytometry, Bodipy-FL-GTP, dose response (AID 1334;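 active means fitted half-maximal concentration within the tested range, moderate curve steepness, significant signal drop, and little compound fluorescence or bead-linkage interference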); settings: bead-based flow cytometry, Bodipy-FL-GTP binding to GST-Cdc42; at 100 µM (top of the series)
# [3] = system: Ras-related protein Rab-7a (dog), GTP binding; assay: blockers of fluorescent GTP binding to Rab7 – biochemical, wildtype, multiplex bead flow cytometry, dose response (AID 1336; call rule not given here)
# [4] = biological target: Ras-related C3 botulinum toxin substrate 1 (Homo sapiens) (UniProt P63000); assay: inhibition of wildtype Rac1 nucleotide loading – biochemical, multiplex bead flow cytometry, dose response (AID 1340;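 active means dose curve with midpoint inside tested range, moderate steepness, plateau gap beyond fit error, low compound glow and bead-link interference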); settings: GST-Rac1 beads, Bodipy-FL-GTP binding; at 100 µM (top of the series)
# [5] = biological target: GTPase HRas (Homo sapiens) (UniProt P01112); assay: blockade of GTP loading onto mutant Ras – biochemical, activated mutant, multiplex bead flow cytometry, dose response (AID 1341;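 active means dose-response curve with midpoint inside the tested range, moderate steepness, significant amplitude and little compound fluorescence or bead-attachment interference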;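 further: GST-tagged constitutively activated Ras mutant immobilized on beads and multiplexed with other GTPases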)
# [6] = hit retest on RPL19A-GFP reporter strain – cell-based, S. cerevisiae, flow cytometry, cherry picks, mother/daughter gates, confirmation (AID 2270;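 active means GFP response below 50% of the DMSO control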); settings: 3 h, at 10 µM, stronger effect = lower value, 100 = same GFP as DMSO wells
# [7] = yeast TOR pathway reporter LAP4-GFP change – cell-based, cherry picks, flow cytometry, mother/daughter gates, confirmation (AID 2271;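 active means GFP response above 150% of the DMSO control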;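 further: ratio of sample to DMSO plate mean so 100% equals DMSO level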); settings: S. cerevisiae LAP4-GFP strain, 3 h, at 10 µM, stronger effect = higher value
# [8] = TOR pathway reporter MEP2-GFP, retest of hits – S. cerevisiae, flow cytometry GFP, cherry picks, confirmation (AID 2272;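 active means GFP response above 150% of the DMSO control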;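 further: ratio of well signal to plate DMSO mean so 100% equals DMSO level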); settings: S. cerevisiae MEP2-GFP strain, 3 h, at 10 µM, stronger effect = higher value
# [9] = yeast AGP1-GFP fluorescence change, single-dose – cell-based, flow cytometry, S. cerevisiae, cherry picks, confirmation (AID 2273;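 active means GFP response above 150% of the DMSO level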;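 further: median GFP channel fluorescence over the whole cell population gate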); settings: S. cerevisiae AGP1-GFP strain, 3 h, at 10 µM
# [10] = TOR pathway CIT2 reporter hit retest – S. cerevisiae, GFP fusion, cherry picks, mother/daughter gates, confirmation (AID 2274;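 active means GFP response above 150% of the DMSO level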); settings: S. cerevisiae CIT2-GFP strain, flow cytometry, 3 h, at 10 µM, stronger effect = higher value
# [11] = measured here: daughter cell gate
# [12] = measured here: mother cell gate
# [13] = measured here: daughter cell gate response
# [14] = measured here: mother cell gate response
smiles,measurement,setting,value
Cc1ccc(-n2c(O)c(/C=N/c3ncc(Br)cc3Br)c(=O)[nH]c2=O)cc1,outcome,[1],inactive
same,"fluorescence, percent of control (lower = inhibition)",[2],49.1%
same,outcome,[3],inactive
same,"GTP binding signal, raw median fluorescence (lower = inhibition) (MCF (arbitrary fluorescence units))",[4],59.9
same,outcome,[5],inactive
O=C(O)c1cn(Cc2ccccc2Cl)c2ccccc12,outcome,[1],inactive
same,"fluorescence, percent of control (lower = inhibition)",[2],64.9%
same,outcome,[3],inactive
same,"GTP binding signal, raw median fluorescence (lower = inhibition) (MCF (arbitrary fluorescence units))",[4],34.1
same,outcome,[5],inactive
CC1(C)CC(n2[nH]c(=O)c3c2NC(=O)CSC3c2ccccc2)CCO1 (stereo not drawn),outcome,[1],inactive
same,"fluorescence, percent of control (lower = inhibition)",[2],35.5%
same,outcome,[3],inactive
same,"GTP binding signal, raw median fluorescence (lower = inhibition) (MCF (arbitrary fluorescence units))",[4],266
same,outcome,[5],inactive
C#C[C@]1(O)CC[C@H]2[C@@H]3CCC4=CC(=O)CC[C@]4(C)[C@H]3CC[C@@]21C,GFP response vs DMSO,[6],97% (inactive)
same,GFP response vs DMSO,[6]; [11],95.9%
same,GFP response vs DMSO,[6]; [12],95.6%
same,GFP response relative to DMSO,[7],103% (inactive)
same,GFP response relative to DMSO,[7]; [13],102%
same,GFP response relative to DMSO,[7]; [14],101%
same,GFP response vs DMSO,[8],107% (inactive)
same,"GFP response, % of DMSO",[9],95.4% (inactive)
same,"GFP response, % of DMSO",[10],95.5% (inactive)
same,"GFP response, % of DMSO",[10]; [11],97.2%
same,"GFP response, % of DMSO",[10]; [12],92.6%
CN1C(=O)N(C)C(=O)C2(Cc3c(ccc4ccccc34)N(C)C2)C1=O,outcome,[1],inactive
same,"fluorescence, percent of control (lower = inhibition)",[2],34.8%
same,outcome,[3],inactive
same,"GTP binding signal, raw median fluorescence (lower = inhibition) (MCF (arbitrary fluorescence units))",[4],230
same,outcome,[5],inactive
CCN(CC)c1ccc(/C=N/c2sc3c(c2C#N)C2CCN3CC2)c(O)c1,outcome,[1],inactive
same,"fluorescence, percent of control (lower = inhibition)",[2],91.1%
same,outcome,[3],inactive
same,"GTP binding signal, raw median fluorescence (lower = inhibition) (MCF (arbitrary fluorescence units))",[4],248
same,outcome,[5],inactive
CC[C@@H]1C(=O)OC[C@@H]1Cc1cncn1C,GFP response vs DMSO,[6],99.5% (inactive)
same,GFP response vs DMSO,[6]; [11],98.3%
same,GFP response vs DMSO,[6]; [12],100%
same,GFP response relative to DMSO,[7],102% (inactive)
same,GFP response relative to DMSO,[7]; [13],101%
same,GFP response relative to DMSO,[7]; [14],102%
same,GFP response vs DMSO,[8],104% (inactive)
same,"GFP response, % of DMSO",[9],103% (inactive)
same,"GFP response, % of DMSO",[10],99.3% (inactive)
same,"GFP response, % of DMSO",[10]; [11],98.3%
same,"GFP response, % of DMSO",[10]; [12],100%
O=c1[nH]c(=S)[nH]c(O)c1N=Nc1ccc(S(=O)(=O)N2CCc3ccccc32)cc1,outcome,[1],inactive
same,"fluorescence, percent of control (lower = inhibition)",[2],44.9%
same,outcome,[3],inactive
same,"GTP binding signal, raw median fluorescence (lower = inhibition) (MCF (arbitrary fluorescence units))",[4],312
same,outcome,[5],inactive
O=C1CN=C(c2ccccc2F)c2cc(Cl)ccc2N1,GFP response vs DMSO,[6],99.3% (inactive)
same,GFP response vs DMSO,[6]; [11],99%
same,GFP response vs DMSO,[6]; [12],99.1%
same,GFP response relative to DMSO,[7],97.4% (inactive)
same,GFP response relative to DMSO,[7]; [13],98.7%
same,GFP response relative to DMSO,[7]; [14],98.3%
same,GFP response vs DMSO,[8],100% (inactive)
same,"GFP response, % of DMSO",[9],98% (inactive)
same,"GFP response, % of DMSO",[10],107% (inactive)
same,"GFP response, % of DMSO",[10]; [11],105%
same,"GFP response, % of DMSO",[10]; [12],111%
